The campaign covered roughly 310,000 compounds. About 14,000 (4.5%) showed an effect of 50% or more. The effect is printed as a negative number. The list comes from a sample in which strong results are over-represented; it also holds similar structures and randomly drawn compounds.
These molecules were tested against human ether-à-go-go-related gene (hERG) potassium channel (human, UniProt Q12809) (assay: primary screen, population patch clamp on CHO cells stably expressing hERG; higher = less effect of the substance).
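Note: peak tail current of the secondary pulse compared with the same well before compound.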

Chain of human ether-à-go-go-related gene (hERG) potassium channel (Q12809 whole entry, looked up): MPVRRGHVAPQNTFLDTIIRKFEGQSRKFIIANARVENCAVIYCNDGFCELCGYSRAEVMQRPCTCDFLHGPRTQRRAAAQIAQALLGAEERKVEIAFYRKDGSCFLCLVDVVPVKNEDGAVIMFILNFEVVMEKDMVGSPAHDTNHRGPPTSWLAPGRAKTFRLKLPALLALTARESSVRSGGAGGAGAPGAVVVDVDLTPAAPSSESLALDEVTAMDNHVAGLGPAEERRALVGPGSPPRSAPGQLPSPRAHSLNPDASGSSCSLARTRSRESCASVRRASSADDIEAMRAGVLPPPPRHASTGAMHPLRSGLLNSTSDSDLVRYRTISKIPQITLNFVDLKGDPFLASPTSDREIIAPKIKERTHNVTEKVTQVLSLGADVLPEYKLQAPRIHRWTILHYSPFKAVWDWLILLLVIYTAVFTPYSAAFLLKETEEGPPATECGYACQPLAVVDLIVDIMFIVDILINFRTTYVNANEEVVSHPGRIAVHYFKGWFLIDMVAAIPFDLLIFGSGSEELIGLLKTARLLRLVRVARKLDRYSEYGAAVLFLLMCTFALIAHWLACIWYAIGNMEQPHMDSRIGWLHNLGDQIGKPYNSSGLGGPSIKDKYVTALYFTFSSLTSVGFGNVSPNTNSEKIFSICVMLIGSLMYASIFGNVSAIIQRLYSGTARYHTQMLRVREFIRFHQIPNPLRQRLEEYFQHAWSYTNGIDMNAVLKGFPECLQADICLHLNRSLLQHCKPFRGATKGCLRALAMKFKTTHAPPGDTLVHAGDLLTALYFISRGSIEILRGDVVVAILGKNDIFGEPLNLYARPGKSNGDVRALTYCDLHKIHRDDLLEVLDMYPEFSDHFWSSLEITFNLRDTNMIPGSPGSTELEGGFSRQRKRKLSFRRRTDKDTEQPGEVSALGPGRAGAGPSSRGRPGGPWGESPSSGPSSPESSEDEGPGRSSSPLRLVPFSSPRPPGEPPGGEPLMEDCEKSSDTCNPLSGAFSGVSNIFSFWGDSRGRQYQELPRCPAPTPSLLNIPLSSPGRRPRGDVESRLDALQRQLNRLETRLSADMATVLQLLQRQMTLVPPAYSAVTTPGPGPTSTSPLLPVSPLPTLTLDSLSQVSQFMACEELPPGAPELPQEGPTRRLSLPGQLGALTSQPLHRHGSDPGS

First: CCc1ccc2[nH]c(=O)c(CN(CCCN3CCOCC3)C(=O)Nc3ccccc3)cc2c1
Second: CCc1ccc2[nH]c(=O)c(CN(CCCN3CCOCC3)C(=O)Nc3cccc(Cl)c3)cc2c1
The “hERG current change (%, negative = inhibition) at 10uM” value of the first is lower: -54.2% for the first, -54.1% for the second.

First: O=C(Nc1cccc(Cl)c1)N(CCN1CCOCC1)Cc1ccccc1F
Second: O=C(Nc1cccc(Cl)c1)N(CCCN1CCOCC1)Cc1ccccc1F
The “hERG current change (%, negative = inhibition) at 10uM” value of the first is higher: -49.6% for the first, -64.5% for the second.

Compared with `CCc1ccc2[nH]c(=O)c(CN(CCCN3CCOCC3)C(=O)Nc3ccc(F)cc3)cc2c1`, `CCc1ccc2[nH]c(=O)c(CN(CCCN3CCOCC3)C(=O)Nc3ccc(Cl)cc3)cc2c1` is higher in “hERG current change (%, negative = inhibition) at 10uM” value: -68.1% for the first, -65.6% for the second.

Compared with `CCc1ccc2[nH]c(=O)c(CN(CCN3CCOCC3)C(=O)Nc3ccccc3F)cc2c1`, `Cc1ccc2[nH]c(=O)c(CN(CCN3CCOCC3)C(=O)Nc3ccc(F)cc3)cc2c1` is lower in “hERG current change (%, negative = inhibition) at 10uM” value: -23.1% for the first, -37% for the second.

Going from `O=C(Nc1ccccc1)N(CCCN1CCOCC1)Cc1cc2cc3c(cc2[nH]c1=O)OCCO3` to `O=C(Nc1ccc(F)cc1)N(CCCN1CCOCC1)Cc1cc2cc3c(cc2[nH]c1=O)OCCO3`, the “hERG current change (%, negative = inhibition) at 10uM” value falls from -2.99% to -25.1%.

First: Cc1ccc2[nH]c(=O)c(CN(CCCN3CCOCC3)C(=O)Nc3ccc(Cl)cc3)cc2c1
Second: Cc1ccc2[nH]c(=O)c(CN(CCCN3CCOCC3)C(=O)Nc3cccc(Cl)c3)cc2c1
The “hERG current change (%, negative = inhibition) at 10uM” value of the first is lower: -71.7% for the first, -32.4% for the second.

Going from `O=C(Nc1ccccc1)N(CCCN1CCOCC1)Cc1ccccc1F` to `COc1ccc2[nH]c(=O)c(CN(CCCN3CCOCC3)C(=O)NCc3ccccc3)cc2c1`, the “hERG current change (%, negative = inhibition) at 10uM” value rises from -20.6% to 8.39%.

Compared with `O=C(Nc1ccc(F)cc1)N(CCCN1CCOCC1)Cc1cc2cc3c(cc2[nH]c1=O)OCO3`, `Cc1ccc(NC(=O)N(CCCN2CCOCC2)Cc2cc3cc4c(cc3[nH]c2=O)OCO4)cc1` is higher in “hERG current change (%, negative = inhibition) at 10uM” value: -49.3% for the first, -42% for the second.

Going from `CCOc1ccc(S(=O)(=O)Nc2ccc3c(c2)OCO3)cc1` to `COc1cc(NS(=O)(=O)c2ccc(NC(=S)NC(=O)c3ccco3)cc2)ncn1`, the “hERG current change (%, negative = inhibition) at 10uM” value rises from -14.9% to 20.4%.

Going from `COc1cc(NC(=S)NCCSc2ccc(C)cc2)cc(OC)c1` to `Cc1ccc(NC(=S)Nc2ccc(OC(F)F)c(Cl)c2)cc1Cl`, the “hERG current change (%, negative = inhibition) at 10uM” value rises from -1.01% to 16.5%.

Going from `C=CCOc1ccccc1CNCc1cccnc1.Cl` to `O=C(Cc1ccccc1)Nc1ncccc1Cl`, the “hERG current change (%, negative = inhibition) at 10uM” value falls from 12.6% to 6.6%.

First: Cc1cc(C(=O)NNC(=S)Nc2cccc(C(F)(F)F)c2)nn1C
Second: Cc1nc(Cl)c(C(=O)Nc2cccc(F)c2)c(C)c1Cl
The “hERG current change (%, negative = inhibition) at 10uM” value of the first is higher: 30.1% for the first, -5.95% for the second.

First: Cc1ccc(-n2cc[nH]c2=S)cc1C
Second: CCOC(=O)c1sc(=S)n(-c2ccc(Cl)cc2)c1C
The “hERG current change (%, negative = inhibition) at 10uM” value of the first is higher: 22.7% for the first, -37.4% for the second.

Compared with `COc1ccc(CN(CCCN2CCOCC2)C(=O)Nc2cccc(Cl)c2)cc1OC`, `COc1cc2cc(CN(CCCN3CCOCC3)C(=O)Nc3ccc(F)cc3)c(=O)[nH]c2cc1OC` is higher in “hERG current change (%, negative = inhibition) at 10uM” value: -39.3% for the first, -33.2% for the second.

First: Oc1ccc(/C=N/NC(=S)Nc2cccnc2)c(O)c1
Second: O=C(NCCc1c[nH]c2ccccc12)c1ccccc1
The “hERG current change (%, negative = inhibition) at 10uM” value of the first is higher: 17.5% for the first, 4.79% for the second.

Going from `CCCCOc1ccc(C(=S)N2CCC(C(N)=O)CC2)cc1` to `COC(=O)c1ccc(NC(=S)N2CCC(C(N)=O)CC2)cc1`, the “hERG current change (%, negative = inhibition) at 10uM” value rises from 6.67% to 12.2%.

Compared with `COC(=O)C1=CO[C@@H](C)[C@H]2CN3CCc4c([nH]c5ccccc45)[C@@H]3C[C@H]12.Cl`, `COC(=O)C1=COC(C)C2CN3CCc4c([nH]c5ccccc45)C3CC12` (centres unmarked) is lower in “hERG current change (%, negative = inhibition) at 10uM” value: -20.2% for the first, -34.3% for the second.

Going from `O=C(NC1CCCN(CCc2ccccc2)C1)c1c(F)cccc1F` (centres unmarked) to `O=C(NC1CCCN(CCc2ccccc2)C1)c1c[nH]c2ccccc12` (centres unmarked), the “hERG current change (%, negative = inhibition) at 10uM” value falls from -46.2% to -68.2%.

First: O=C(NC1CCCN(CCc2ccccc2)C1)C1CCCC1 (centres unmarked)
Second: CSCCC(=O)N1CCCC(N(C)CCc2ccccc2)C1 (centres unmarked)
The “hERG current change (%, negative = inhibition) at 10uM” value of the first is higher: -36.7% for the first, -56.8% for the second.

Going from `O=C(NC1CCN(CCc2c[nH]c3ccccc23)CC1)c1ccccc1` to `O=C(CCc1c[nH]c2ccccc12)NC1CC1`, the “hERG current change (%, negative = inhibition) at 10uM” value rises from -71.7% to 14.1%.

Compared with `COC(=O)C1=CO[C@@H](C)[C@@H]2CN(CCc3c[nH]c4ccccc34)CC[C@H]12`, `CCOC(=O)CCNC(=O)N1CCCC(N(C)CCc2ccccc2)C1` (centres unmarked) is higher in “hERG current change (%, negative = inhibition) at 10uM” value: -57% for the first, -49.4% for the second.

Compared with `CSC1=C(C#N)C(c2ccccc2Cl)C2=C(N1)c1ccccc1C2=O` (centres unmarked), `Cc1ccc(-c2noc(CCCN3C(=O)c4ccccc4C3=O)n2)cc1` is higher in “hERG current change (%, negative = inhibition) at 10uM” value: 6.44% for the first, 9.03% for the second.

Compared with `CCC(C)(C)n1nnnc1C(c1cccs1)N1CCCCC1` (centres unmarked), `COc1ccc(CCN(C)C2CCCN(C(=O)Cn3cnnn3)C2)cc1OC` (centres unmarked) is higher in “hERG current change (%, negative = inhibition) at 10uM” value: -19.4% for the first, 10.2% for the second.

First: Cc1cccn2c(CN3CCCN(C=O)CC3)c(C(=O)N(C)CCc3ccccc3)nc12
Second: CC(=O)NCCC(=O)N1CCCC(N(C)CCc2ccccc2)C1 (centres unmarked)
The “hERG current change (%, negative = inhibition) at 10uM” value of the first is higher: 26.6% for the first, -26.7% for the second.

First: COC(=O)CCCC(=O)N1CCCC(N(C)CCc2ccccc2)C1 (centres unmarked)
Second: CCOC(=O)CCNC(=O)N1CCCC(N(C)CCc2ccc(OC)c(OC)c2)C1 (centres unmarked)
The “hERG current change (%, negative = inhibition) at 10uM” value of the first is lower: -40.6% for the first, -6.37% for the second.

Going from `COc1ccc(CCN(C)C2CCCN(C(=O)Cn3cccn3)C2)cc1OC` (centres unmarked) to `COCC(=O)N1CCCC(N(C)CCc2ccc(OC)c(OC)c2)C1` (centres unmarked), the “hERG current change (%, negative = inhibition) at 10uM” value rises from -6.28% to 8.28%.

Compared with `COc1ccc(CCN(C)C2CCCN(C(=O)CCSC)C2)cc1OC` (centres unmarked), `COc1ccc(CCN(C)C2CCCN(C(=O)CCC(F)(F)F)C2)cc1OC` (centres unmarked) is higher in “hERG current change (%, negative = inhibition) at 10uM” value: -57.2% for the first, -52% for the second.

First: CCCCNC(=O)N1CCCC(N(C)CCc2ccc(OC)c(OC)c2)C1 (centres unmarked)
Second: CCOC(=O)CNc1nc(Cl)nc(Nc2ccc(OC)cc2OC)n1
The “hERG current change (%, negative = inhibition) at 10uM” value of the first is lower: -67.8% for the first, 19.2% for the second.

Compared with `COCC(C)n1c(C)cc(C(=O)CN2C(=O)NC3(CCCCC3C)C2=O)c1C` (centres unmarked), `COc1ccccc1-n1cnnc1SCC(=O)c1cc(C)n(Cc2cccs2)c1C` is lower in “hERG current change (%, negative = inhibition) at 10uM” value: -8.29% for the first, -27.8% for the second.

Going from `CCC(C)(C(=O)NC1CCCCC1)N(C(=O)CNC(=O)c1ccccc1)c1c(C)n(C)n(-c2ccccc2)c1=O` (centres unmarked) to `Cc1ccccc1CS(=O)(=O)CCC(=O)NCCN1CCN(c2cccc(Cl)c2)CC1`, the “hERG current change (%, negative = inhibition) at 10uM” value falls from 10.1% to -42.5%.

Compared with `CN=C1SC(C(=O)O)CC(=O)N1C` (centres unmarked), `CCCCNC(=O)CC1NCCNC1=O` (centres unmarked) is higher in “hERG current change (%, negative = inhibition) at 10uM” value: 19.1% for the first, 22% for the second.

Going from `Cc1nc2ccc(S(=O)(=O)NCC(=O)NCCc3ccc(Cl)cc3)cc2s1` to `CSc1nnc(CNS(=O)(=O)c2ccc(F)cc2)n1C`, the “hERG current change (%, negative = inhibition) at 10uM” value falls from 28.3% to 19.7%.

First: c1ccc2c(-c3nnc(SCc4cn5ccccc5n4)o3)c[nH]c2c1
Second: COc1ccc(-c2nnc(SCC(=O)c3cc(C)n(Cc4cccs4)c3C)o2)cc1
The “hERG current change (%, negative = inhibition) at 10uM” value of the first is lower: -4.5% for the first, 5.36% for the second.

First: CCN1/C(=C/c2ccc3ccccc3[n+]2CCCS(=O)(=O)[O-])C=Cc2cc(C)ccc21
Second: C=CC[n+]1c(/C=C2\C=Cc3cc(C)ccc3N2CC)ccc2ccccc21.[Br-]
The “hERG current change (%, negative = inhibition) at 10uM” value of the first is higher: 24.2% for the first, -83.5% for the second.

Going from `CCOC(=O)/C(C#N)=C/C=C1\C=Cc2ccccc2N1CC` to `CCN1C(=C(C#N)C#N)C=Cc2ccccc21`, the “hERG current change (%, negative = inhibition) at 10uM” value rises from 7.18% to 15.8%.

Going from `CCN1/C(=C2\C(=O)N(c3ccccc3)N=C2C)C=Cc2cc(C)ccc21` to `CCN1C(=O)/C(=C2\C=Cc3cc(C)ccc3N2CC)OC1=S`, the “hERG current change (%, negative = inhibition) at 10uM” value rises from -40% to 0.13%.

Compared with `CCN1/C(=C/c2cc[n+](C)cc2)C=Cc2cc(C)ccc21.[I-]`, `CCN1C(=C(C#N)C#N)C=Cc2cc(C)ccc21` is higher in “hERG current change (%, negative = inhibition) at 10uM” value: -72.2% for the first, 15.7% for the second.

First: CCN1/C(=C/c2ccc3ccccc3[n+]2CC)C=Cc2ccccc21.[Cl-]
Second: CCN1C(c2ccc(F)cc2)=CS/C1=C(\C#N)c1nnc2n1-c1ccccc1SC2
The “hERG current change (%, negative = inhibition) at 10uM” value of the first is lower: -82.5% for the first, -58.9% for the second.

Compared with `CC1=C(C(N)=O)C(c2ccccc2F)n2nc(CCCO)nc2N1` (centres unmarked), `CCn1cnc2c(oc3ccccc32)c1=O` is lower in “hERG current change (%, negative = inhibition) at 10uM” value: 20.3% for the first, 18.3% for the second.

Compared with `OCC[C@H]1C[C@H](O)[C@@H](O)[C@@]2(CCc3ccccc3CO2)O1`, `CN1CCN(C(=O)c2sc(=S)n(-c3ccccc3)c2N)CC1` is lower in “hERG current change (%, negative = inhibition) at 10uM” value: 7.83% for the first, -10.2% for the second.

First: CCOCC(=O)Nc1cc([N+](=O)[O-])ccc1C
Second: CCOC(=O)c1sc(=S)n(-c2ccc(OC)cc2)c1N
The “hERG current change (%, negative = inhibition) at 10uM” value of the first is lower: -2.36% for the first, 15.2% for the second.

Compared with `CN1C(c2ccc(F)cc2)=CS/C1=C(\C#N)c1nnc2n1-c1ccccc1SC2`, `Br.CN1C(c2ccc(F)cc2)=CS/C1=C(/C#N)c1nnc(N2CCOCC2)n1-c1ccccc1` is higher in “hERG current change (%, negative = inhibition) at 10uM” value: -45.5% for the first, -23.8% for the second.

First: COc1ccc(-n2cnnc2SCC(=O)c2cc(C)n(Cc3cccs3)c2C)cc1
Second: CCOC(=O)c1sc(=S)n(-c2ccc(OC)cc2)c1C
The “hERG current change (%, negative = inhibition) at 10uM” value of the first is lower: -73.5% for the first, -51.1% for the second.

First: COC(=O)Cn1c(=O)cnc2ccccc21
Second: CCOc1ccc(-n2c(N)c(C(=O)N3CCN(C)CC3)sc2=S)cc1
The “hERG current change (%, negative = inhibition) at 10uM” value of the first is higher: -2.96% for the first, -51% for the second.

In the case of `Cc1ccc(-n2c(N)c(C(=O)N3CCN(C)CC3)sc2=S)cc1`, the “hERG current change (%, negative = inhibition) at 10uM” value is reported as -30.4%.
